Laboratory results taken from PubChem BioAssay AID588591 (National Center for Advancing Translational Sciences (NCATS), 2011).
Among all 390,000 compounds or so, about 4,700 (1.2%) were called active. Roughly 4% stayed inconclusive and do not appear here. This excerpt belongs to a sample that is enriched for actives. Unmarked numbers belong to inactive results. Calls come from the whole dose curve; as a rule, active = well fitted inhibition curve with a large enough effect; inconclusive = small, poorly fitted or top-dose-only effect, or another doubt; inactive = no such curve, though single readings can be large or run the other way.

What follows are compounds tested against DNA polymerase eta (Homo sapiens) (UniProt Q9Y253) (assay: qHTS for Inhibitors of Polymerase Eta). Conditions: recombinant Pol eta, fluorescent DNA replication assay; series mostly up to 114 µM; activity change, negative = inhibition: at the top concentration.
Chain of DNA polymerase eta (Homo sapiens) (Q9Y253 whole entry, looked up): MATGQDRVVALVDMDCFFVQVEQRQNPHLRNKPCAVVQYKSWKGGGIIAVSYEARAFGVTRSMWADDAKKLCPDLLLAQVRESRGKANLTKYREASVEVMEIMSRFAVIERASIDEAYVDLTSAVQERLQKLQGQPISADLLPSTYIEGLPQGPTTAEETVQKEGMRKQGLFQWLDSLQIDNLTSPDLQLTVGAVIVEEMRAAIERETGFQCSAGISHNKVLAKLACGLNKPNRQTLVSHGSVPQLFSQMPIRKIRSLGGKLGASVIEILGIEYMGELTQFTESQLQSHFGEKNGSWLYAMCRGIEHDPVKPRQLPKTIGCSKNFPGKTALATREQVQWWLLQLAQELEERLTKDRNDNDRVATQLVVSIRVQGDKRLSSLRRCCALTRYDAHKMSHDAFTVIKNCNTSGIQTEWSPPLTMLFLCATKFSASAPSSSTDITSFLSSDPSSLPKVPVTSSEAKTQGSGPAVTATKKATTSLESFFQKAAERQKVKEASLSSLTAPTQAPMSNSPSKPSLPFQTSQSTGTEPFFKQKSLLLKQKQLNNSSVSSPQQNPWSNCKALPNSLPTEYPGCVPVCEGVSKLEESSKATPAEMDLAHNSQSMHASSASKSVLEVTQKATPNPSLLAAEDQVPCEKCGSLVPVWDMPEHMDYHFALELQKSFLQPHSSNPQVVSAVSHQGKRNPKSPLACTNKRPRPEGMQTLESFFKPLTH
Description: The Y-family of DNA polymerases, such as Pol eta, are specifically involved in DNA repair. Pol eta copies undamaged DNA with a lower fidelity than other DNA-directed polymerases. However, it accurately replicates UV-damaged DNA; when thymine dimers are present, this polymerase inserts the complementary nucleotides in the newly synthesized DNA, thereby bypassing the lesion and suppressing the mutagenic effect of UV-induced DNA damage. […] Thus, while pol eta's (and most likely iota's) normal function is to protect humans against the deleterious consequences of DNA damage, under certain conditions they can have deleterious effects on human health. As a consequence, we propose to utilize a high throughput replication assay to identify small molecule inhibitors of pol eta. In a collaboration between the National Institute of Child Health & Human Development (NICHD) and NIH Chemical Genomics Center, a high-throughput, fluorescent screen was developed to screen the NIH Molecular Libraries Small Molecule Repository (MLSMR). This screen is used to identify inhibitors of pol eta. NIH Chemical Genomics Center [NCGC] NIH Molecular Libraries Probe Centers Network [MLPCN] MLPCN Grant: MH090825 Assay Submitter (PI): Roger Woodgate, NICHD)
Three microliters of reagents (buffer in column 3 and 4 as negative control and 10 nM Pol eta in columns 1, 2, and 5-48) were dispensed into a 1,536-well black solid-bottomed plate. Compounds (23 nL) were transferred via Kalypsys pin tool equipped with 1536-pin array. The plates were then incubated for 15 min at room temperature, and 1 µL substrate (50 nM final concentration) was added to start the reaction and kinetically read twice at 0 min and 10 min on the Viewlux reader
% is set by controls: 0 for no effect and ±100 for the full control effect; potency is the fitted concentration of half-maximal effect.

| SMILES | Potency | activity change, negative = inhibition [%] |
| --- | --- | --- |
| COc1ccc2c(c1)c(N1CCCC1=O)c(C(=O)Nc1ccc(OC)c(Cl)c1)n2C | – | -3.83 |
| CCCCOc1ccc(C(=O)Nc2cccc(-c3nc4ccccc4o3)c2C)cc1 | – | -1.02 |
| COc1ccccc1NC(=O)Cn1cnc2ccc(S(=O)(=O)N3CCC(C)CC3)cc2c1=O | – | -21.9 |
| O=C(NC1=CC(=O)c2ccccc2C1=O)c1ccccc1 | 89.1 µM (active) | – |
| C=CCC(CC=C)(C(N)=O)c1ccccc1 | – | -13.7 |
| CCc1ccc(CNCc2c(C(=O)O)n(Cc3ccc(F)cc3Cl)c3cc(OC)ccc23)cc1 | – | -19.3 |
| COc1ccccc1NC(=O)CSC1=Nc2ccccc2C2=NC(CC(=O)NCc3cccs3)C(=O)N12 (stereo not given) | – | -23.7 |
| Cc1nnc(SCC(=O)Nc2ccc(S(=O)(=O)Nc3ccc(Cl)nn3)cc2)s1 | 20 µM (active) | – |
| O=C(O)CCC(=O)N(Cc1cccs1)Cc1cccs1 | 20 µM (active) | – |
| O=C(CSc1nnc(-c2ccncc2)n1-c1ccccc1)Nc1ccc(Cl)c(Cl)c1 | – | 1.86 |
| O=C(O)c1cc(S(=O)(=O)Nc2ccc3cn[nH]c3c2)ccc1Br | 50.1 µM (active) | – |
| CC(=O)OC1=C(C(C)=O)N(Cc2ccccc2)S(=O)(=O)c2ccccc21 | – | -6.38 |
| O=C(c1ccc(CS(=O)Cc2ccccc2Cl)o1)N1CCN(c2ccccc2)CC1 (stereo not given) | – | -11 |
| COc1ccc(-c2cc3ccc(OCc4nn[nH]n4)cc3oc2=O)cc1 | 17.8 µM (active) | – |
| CC(Oc1ccccc1)C(=O)Nc1oc(-c2ccco2)c(-c2ccco2)c1C#N (stereo not given) | 20 µM (active) | – |
| COc1ccc(N2CCN(c3nc(-c4ccccc4F)nc4ccccc34)CC2)cc1 | – | -28 |
| COc1ccc(Br)cc1/C=N/Nc1ccc(S(=O)(=O)Nc2ccccc2C(=O)O)cc1[N+](=O)[O-] | 15.8 µM (active) | – |
| CCCCSc1ncnc2c1sc1nc(N3CCOCC3)c3c(c12)CCCC3 | – | -16 |
| CCCCNC(=O)c1cc(-c2ccc(Cl)c(Cl)c2)on1 | – | -6.17 |
| CCN(CC(=O)NCc1cccs1)C(=O)c1cccc(S(=O)(=O)Nc2ccccc2OC)c1 | – | -25.1 |
| CC(C)NC(=O)/C(C#N)=C\c1ccc(N(C)C)c(Br)c1 | – | -1.4 |
| CCOC(=O)CSC1=Nc2ccccc2C2=NC(CCC(=O)NCc3ccc(F)cc3)C(=O)N12 (stereo not given) | – | 3.45 |
| O=C(CCc1nnc2ccc(NCc3ccco3)nn12)Nc1cc(F)ccc1F | 50.1 µM (active) | – |
| O=C(/C=C/c1ccc([N+](=O)[O-])o1)NNC(=O)c1ccc(F)cc1 | 79.4 µM (active) | – |

| SMILES | Potency | activity change, negative = inhibition [%] |
| --- | --- | --- |
| COc1ccccc1N1CC(C(=O)Nc2nnc(SCC(=O)NCC3CCCO3)s2)CC1=O (stereo not given) | – | -20 |
| COc1ccc(CCNS(=O)(=O)c2cc(-c3cc(C)no3)ccc2C)cc1OC | – | -9.95 |
| Cc1ccc(NC(=O)c2ccc3[nH]c(C)cc(=O)c3c2)c(C)c1 | – | -3.29 |
| COc1ccc(S(=O)(=O)c2c(Nc3ccc(C)cc3)sc(C(=O)c3ccc(C)cc3)c2N)cc1 | – | -1.29 |
| Cc1ccc(C)c(N2CCN(C(c3ccccc3)c3nnc(-c4ccccc4)o3)CC2)c1 (stereo not given) | – | -21 |
| Nc1ccc2c(c1)C(=Cc1cccnc1)c1ccccc1-2 | – | -16 |
| COc1cc(CN2CC(C)CC(C)C2)cc([N+](=O)[O-])c1O (stereo not given) | – | -17.2 |
| C#CCOCCOCCOCCNc1nc(N2CCN(C(=O)C([C@@H](C)CC)n3cc(C(N)COC(=O)C(F)(F)F)nn3)CC2)nc(N2CCN(C(=O)[C@H](CCCCN)n3cc(C(N)CC(C)C)nn3)CC2)n1 (stereo not given in full) | – | -1.59 |
| CC(C)(C)n1c(=O)[nH]c2c(c1=O)CCC2 | – | -3.5 |
| Cc1ccc(S(=O)(=O)/N=C2\C=C(NS(=O)(=O)c3ccc(C)cc3)C(=O)c3ccccc32)cc1 | 79.4 µM (active) | – |
| CC1(OC(=O)C2CCCC2)C(=O)C=C2C=C(c3ccc(C#N)cc3)OC=C2C1=O (stereo not given) | 20 µM (active) | – |
| CCOC(=O)c1cc2c(=O)n3ccccc3nc2n(CCCOC)c1=NC(=O)C(C)(C)Oc1ccc(Cl)cc1 | – | -19.7 |
| Cc1cc(C)cc(NS(=O)(=O)c2ccc(-c3cc(C)no3)s2)c1 | – | 5.56 |
| COc1cccc(NC(=O)N(Cc2cn(C)c3ccccc23)C2CCCCCC2)c1 | – | -20.2 |
| CN(C)C(CNC(=O)CCCOc1ccccc1)c1ccco1 (stereo not given) | – | 1.86 |
| CCOC(=O)c1ccc(-c2ccc(/C=C(\C#N)C(=O)Nc3ccc(C)cc3)o2)cc1 | – | -6.58 |
| COc1ccccc1CNC(=O)c1ccc(-n2c(C)cc3c2CCCC3)cc1 | – | -7.73 |
| COc1cc(NC(=O)COC(=O)c2cnc(C)cn2)c(C)cc1[N+](=O)[O-] | – | -20.1 |
| COc1ccc(S(=O)(=O)NC(C)c2ccccc2)cc1C(=O)N1CCCCC1 (stereo not given) | – | -9.63 |
| CC(=O)c1ccc(NC(=O)CSc2c(C(C)C)cnc3c2c(=O)n(C)c(=O)n3C)cc1 | – | -13.3 |
| CN(c1ccccc1)S(=O)(=O)c1ccc(Cl)c(C(=O)OCC(=O)N2CCOCC2)c1 | – | -22.1 |
| COc1ccc(-c2cc(=O)c3c(O)cc(O[C@@H]4O[C@H](CO[C@@H]5O[C@@H](C)[C@H](O)[C@@H](O)[C@H]5O)[C@@H](O)[C@H](O)[C@H]4O)cc3o2)cc1O | 79.4 µM (active) | – |
| CCOC(=O)Cc1csc(SCc2cc(=O)oc3cc(O)ccc23)n1 | – | -16.5 |
| Cc1ccccc1NC(=O)Cn1c(=O)n(CCc2ccccc2)c(=O)c2ccccc21 | – | -18.2 |

| SMILES | Potency | activity change, negative = inhibition [%] |
| --- | --- | --- |
| CSc1cccc(NC(=O)CN2C(=O)CCc3cc(S(=O)(=O)N4CCCCC4)ccc32)c1 | – | -5.6 |
| O=C(Nc1ccc(S(=O)(=O)Nc2nccs2)cc1)c1cc(-c2ccncc2)nc2ccccc12 | 12.6 µM (active) | – |
| O=C(NCCCO)C(=O)Nc1c2c(nn1-c1ccccc1)CSC2 | – | -7.49 |
| COc1ccc(N2C(=O)CC(Nc3ccc(F)cc3)C2=O)c([N+](=O)[O-])c1 (stereo not given) | – | 4.19 |
| COc1ccccc1C(=O)OCC(=O)NCCNC(=O)COC(=O)c1ccccc1OC | – | 0.945 |
| CCOc1ccccc1NC(=O)CSc1ncc(S(=O)(=O)c2ccc(C(C)(C)C)cc2)c(=O)[nH]1 | 89.1 µM (active) | – |
| COc1ccc(CCNC(=O)c2cn(C)c3ccc(S(=O)(=O)N(C)C4CCCCC4)cc3c2=O)cc1OC | – | -13.2 |
| CCCCN(CCCNC(=O)c1cc(Nc2ccccc2OC)nc2ccccc12)c1ccccc1 | – | -8.91 |
| COc1ccc(OC)c(CCNC(=O)CCCn2c(=O)c3cccn3c3cccnc32)c1 | – | -8.68 |
| CCOC(=O)c1ccc(N2C(=O)c3n[nH]c(-c4ccco4)c3C2c2ccc(O)cc2)cc1 (stereo not given) | – | 4.53 |
| COC(=O)c1c(NC(=O)c2ccc(Cl)c(Cl)c2)sc2c1CCCC2 | – | -18.5 |
| COc1cccc(NC(=O)c2ccc3nc(CCc4ccccc4)oc3c2)c1 | – | -19.1 |
| COC(=O)c1ccc(-c2nc3cc(NC(C)=O)ccc3o2)cc1 | – | 0.0029 |
| Cc1ccccc1C(=O)Nc1nnc(S(=O)(=O)N(C)c2ccc(Cl)cc2)s1 | – | -1.26 |
| O=C1C(Cl)=C(Oc2ccccc2)C(=O)c2ccccc21 | 7.94 µM (active) | – |
| O=C(CC1N=C2c3ccccc3N=C(SCc3ccc(F)cc3)N2C1=O)NCc1cccs1 (stereo not given) | – | -19.4 |
| Cc1ccc(-c2nc(SCc3ccc(Br)cc3)n3[nH]c(=O)cc3n2)cc1 | 20 µM (active) | – |
| CCc1ccccc1N1C(=O)CN(S(=O)(=O)CC)CC1(C)C(=O)NC1CCCCC1 (stereo not given) | – | -9.39 |
| Cc1ccccc1-c1nc(SCC(=O)N(C)c2ccccc2)c2c(=O)n(C)c(=O)n(C)c2n1 | – | -25 |
| COc1ccc(OC)c(NC(=O)CN2CCCN(Cc3cc(C)ccc3C)S2(=O)=O)c1 | – | 5.54 |
| Cc1cc(-c2n[nH]c(=S)n2/N=C/C(Br)=C/c2ccccc2)n[nH]1 | 14.1 µM (active) | – |
| COc1ccc(OC)c(NC(=O)C2CCN(S(=O)(=O)c3ccc(C)cc3)CC2)c1 | – | -15.4 |
| COc1ccc(CCNc2nc3c(-c4cccc(F)c4)nnn3c3ccccc23)cc1OC | – | -6.17 |
| COc1cc(OC)c(C2C=C(C(=O)O)Nc3ncnn32)cc1OC (stereo not given) | – | 1.66 |

| SMILES | Potency | activity change, negative = inhibition [%] |
| --- | --- | --- |
| COc1ccc(C)cc1NC(=O)CN1c2cccc3cccc(c23)S1(=O)=O | – | -8.64 |
| O=C1OC(C(=O)Nc2cccc(Br)c2)Cc2ccccc21 (stereo not given) | – | -1.35 |
| CCN(C(=O)COC(=O)CCC(=O)c1cccs1)C1CCCCC1 | – | -2.01 |
| CC1=C(c2ccc(C)cc2)S(=O)(=O)NC1=NCCCN1CCN(c2cc(C)ccc2C)CC1 | – | -7.86 |
| O=C(CSCc1cnn(-c2ccccc2)c1-n1cccc1)NCc1ccc(Cl)cc1 | – | -15.8 |
| CCOc1ccccc1NC(=O)c1ccc2c(c1)CCN2S(=O)(=O)c1ccc(C)cc1 | – | -20.4 |
| COc1cccc(C(=O)Nc2ccc(-c3cc(C(F)(F)F)nn3-c3ccccc3)cc2)c1 | – | -22.6 |
| O=C(Nc1cc(Cl)cc(Cl)c1)c1ccc2c(c1)N(Cc1cccc(Cl)c1)C(=O)c1ccccc1S2=O (stereo not given) | – | -22.9 |
| COc1ccc(C(=O)Nc2onc3c2CCCC3)cc1 | – | -17.3 |
| COc1ccc(C2(Nc3cccc(F)c3)C(=O)c3ccccc3C2=O)cc1 | – | -17.8 |
| O=C(O)c1c(CNCc2cccc(F)c2)c2ccccc2n1Cc1ccccc1 | – | -0.34 |
| Cc1cc(C)c2nc(-c3cccnc3)cc(C(=O)Nc3ccc(S(=O)(=O)Nc4onc(C)c4C)cc3)c2c1 | 44.7 µM (active) | – |
| N=C1C(c2nc3ccccc3[nH]2)=C(O)CN1NC(=O)c1c[nH]c2ccccc12 | – | -8.69 |
| Cc1ccc(C(=O)c2ccc(N3CCN(C)CC3)c([N+](=O)[O-])c2)cc1 | – | -11.6 |
| COc1cc(Nc2nc(-c3ccc(OC)c(OC)c3)nc3ccccc23)cc(OC)c1 | – | 2.81 |
| CCC(CC)c1nn2cc(-c3ccccc3)nc2s1 | – | -11.7 |
| O=C(OCC(=O)c1cccs1)c1ccc([N+](=O)[O-])o1 | – | -2.33 |
| COC(=O)c1cc(S(=O)(=O)N2CCN(c3cc(Cl)ccc3C)CC2)c[nH]1 | – | -31.5 |
| CC(=O)N1CCCc2cc(S(=O)(=O)N3CCC(C(=O)NCc4ccc(C)cc4)CC3)ccc21 | – | -19.5 |
| Cc1ccc(-n2ncc3c(NCCCn4ccnc4)ncnc32)cc1Cl | – | -18.1 |
| COCCn1c(SCC(=O)N2CCCCCC2)nc2c(c1=O)SCC2 | – | -10.1 |
| Cn1nnc2c(N3CCN(c4ccccc4)CC3)ncnc21 | – | -4.1 |
| C#CCOCCOCCOCCNc1nc(N2CCN(C(=O)CCCCCCCCCCNC(=O)[C@H]([C@@H](C)CC)n3cc(CCCCN=C(N)N)nn3)CC2)nc(N2CCN(C(=O)CCCCCCCCCCNC(=O)[C@H](CO)n3cc(CCCSC)nn3)CC2)n1 | 50.1 µM (active) | – |
